Measured values as given in the supplement of paper PMC11732987, “Enantioselective OTUD7B fragment discovery through chemoproteomics screening and high-throughput optimisation” (Communications Chemistry, 2025).

Experiments:
Experiment in all cases: log2 ratio of Biotin-Ahx-Ub-VS probe labelling (fragment/DMSO); higher = less target engagement (more negative = stronger competition), active = hit call of the paper (q ≤ 0.05, log2 ratio ≤ -1)
Settings in all cases: compound concentration: 200 uM; treatment time: 3 h
[1] = target: T1, USP42 (UniProt Q9H9J4)
T1 sequence (whole entry): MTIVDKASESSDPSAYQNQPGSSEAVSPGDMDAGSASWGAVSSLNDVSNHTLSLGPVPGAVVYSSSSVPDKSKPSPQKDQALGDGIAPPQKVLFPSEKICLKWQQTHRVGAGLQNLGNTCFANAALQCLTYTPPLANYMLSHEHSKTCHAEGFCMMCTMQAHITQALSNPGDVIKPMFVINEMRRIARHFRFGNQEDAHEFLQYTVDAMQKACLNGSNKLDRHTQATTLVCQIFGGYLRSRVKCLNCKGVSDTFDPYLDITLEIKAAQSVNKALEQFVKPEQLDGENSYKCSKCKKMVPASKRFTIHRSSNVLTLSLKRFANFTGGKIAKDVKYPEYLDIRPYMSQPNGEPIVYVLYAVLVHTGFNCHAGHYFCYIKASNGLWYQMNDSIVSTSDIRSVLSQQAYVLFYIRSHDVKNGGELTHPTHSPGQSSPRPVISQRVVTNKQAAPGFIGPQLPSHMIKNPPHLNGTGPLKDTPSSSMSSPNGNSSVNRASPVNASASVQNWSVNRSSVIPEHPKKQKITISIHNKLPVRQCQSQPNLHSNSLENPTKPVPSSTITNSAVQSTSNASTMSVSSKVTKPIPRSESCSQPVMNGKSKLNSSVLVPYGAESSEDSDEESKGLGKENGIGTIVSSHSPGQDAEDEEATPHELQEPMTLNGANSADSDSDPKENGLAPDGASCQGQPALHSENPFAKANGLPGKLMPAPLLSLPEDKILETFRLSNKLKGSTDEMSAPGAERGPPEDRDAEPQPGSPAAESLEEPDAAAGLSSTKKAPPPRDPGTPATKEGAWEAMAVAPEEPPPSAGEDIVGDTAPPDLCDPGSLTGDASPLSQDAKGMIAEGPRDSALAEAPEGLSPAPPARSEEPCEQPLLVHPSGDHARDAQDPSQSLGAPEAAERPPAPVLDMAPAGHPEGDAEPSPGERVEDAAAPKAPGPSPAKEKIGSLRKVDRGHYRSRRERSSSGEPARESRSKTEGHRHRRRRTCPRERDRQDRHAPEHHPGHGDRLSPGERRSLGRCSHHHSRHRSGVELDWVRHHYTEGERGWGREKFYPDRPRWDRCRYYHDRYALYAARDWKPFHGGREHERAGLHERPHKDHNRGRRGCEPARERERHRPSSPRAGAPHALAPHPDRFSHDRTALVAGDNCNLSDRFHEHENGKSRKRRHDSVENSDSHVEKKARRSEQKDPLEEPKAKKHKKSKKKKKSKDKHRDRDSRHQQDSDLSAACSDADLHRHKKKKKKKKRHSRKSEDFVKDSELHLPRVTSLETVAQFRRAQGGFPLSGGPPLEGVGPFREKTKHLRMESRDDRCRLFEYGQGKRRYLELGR
Procedure, shortened: (§1)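 HEK293T lysate (495 µg per sample, in Tris/CHAPS/IGEPAL buffer with protease inhibitors) was exposed in triplicate for 3 h to fragment at 200 µM or to vehicle, then to Biotin-Ahx-Ub-VS at 0.5 µM final for 1 h. Labelled DUBs were enriched on NeutrAvidin, digested with LysC and trypsin, and analysed by diaPASEF LC-MS/MS. Spectronaut label-free quantities were normalised to the global median, and values are average log2 ratios of fragment over vehicle from an unpaired t-test. Only proteins with ≥2 unique peptides were used.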

[2] = target: USP46 (UniProt P62068)
Procedure, shortened: as §1

[3] = target: T2, USP47 (UniProt Q96K76)
T2 sequence (whole entry): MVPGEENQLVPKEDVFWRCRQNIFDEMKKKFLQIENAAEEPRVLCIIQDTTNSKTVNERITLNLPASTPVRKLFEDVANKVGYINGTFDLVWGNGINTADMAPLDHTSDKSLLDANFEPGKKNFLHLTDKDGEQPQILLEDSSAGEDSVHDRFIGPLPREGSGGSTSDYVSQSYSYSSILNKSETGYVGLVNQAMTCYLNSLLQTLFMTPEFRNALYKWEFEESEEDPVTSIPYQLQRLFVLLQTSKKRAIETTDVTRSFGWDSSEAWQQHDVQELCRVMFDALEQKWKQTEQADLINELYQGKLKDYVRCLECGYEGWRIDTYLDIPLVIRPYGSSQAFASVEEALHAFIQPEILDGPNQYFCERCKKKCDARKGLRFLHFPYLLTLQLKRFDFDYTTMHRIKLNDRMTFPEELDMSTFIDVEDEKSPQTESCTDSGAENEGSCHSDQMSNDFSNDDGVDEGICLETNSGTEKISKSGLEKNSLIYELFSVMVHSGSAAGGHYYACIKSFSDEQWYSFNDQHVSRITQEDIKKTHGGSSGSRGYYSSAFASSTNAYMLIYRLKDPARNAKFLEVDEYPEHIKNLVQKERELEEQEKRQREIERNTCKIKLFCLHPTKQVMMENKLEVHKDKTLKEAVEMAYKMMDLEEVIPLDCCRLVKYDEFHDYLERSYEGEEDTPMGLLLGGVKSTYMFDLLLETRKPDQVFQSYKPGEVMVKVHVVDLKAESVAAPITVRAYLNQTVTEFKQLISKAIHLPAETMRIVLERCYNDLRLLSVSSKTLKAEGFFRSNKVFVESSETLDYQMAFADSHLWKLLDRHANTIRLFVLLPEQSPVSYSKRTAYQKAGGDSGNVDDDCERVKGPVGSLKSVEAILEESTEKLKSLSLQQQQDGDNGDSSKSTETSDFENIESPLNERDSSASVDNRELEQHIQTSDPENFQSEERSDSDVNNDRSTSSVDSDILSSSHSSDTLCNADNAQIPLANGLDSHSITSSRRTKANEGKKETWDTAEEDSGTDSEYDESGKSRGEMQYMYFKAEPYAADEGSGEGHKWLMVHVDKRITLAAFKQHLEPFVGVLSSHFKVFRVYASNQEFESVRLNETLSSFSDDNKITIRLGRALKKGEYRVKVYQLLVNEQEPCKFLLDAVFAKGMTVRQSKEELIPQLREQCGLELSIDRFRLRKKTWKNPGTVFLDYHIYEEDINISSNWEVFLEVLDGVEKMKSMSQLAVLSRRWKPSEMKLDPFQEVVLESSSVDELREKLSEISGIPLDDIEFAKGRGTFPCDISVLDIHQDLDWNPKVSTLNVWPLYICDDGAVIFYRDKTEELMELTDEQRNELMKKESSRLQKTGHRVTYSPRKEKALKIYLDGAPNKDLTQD
Procedure, shortened: as §1

[4] = target: T3, USP48 (UniProt Q86UV5)
T3 sequence (whole entry): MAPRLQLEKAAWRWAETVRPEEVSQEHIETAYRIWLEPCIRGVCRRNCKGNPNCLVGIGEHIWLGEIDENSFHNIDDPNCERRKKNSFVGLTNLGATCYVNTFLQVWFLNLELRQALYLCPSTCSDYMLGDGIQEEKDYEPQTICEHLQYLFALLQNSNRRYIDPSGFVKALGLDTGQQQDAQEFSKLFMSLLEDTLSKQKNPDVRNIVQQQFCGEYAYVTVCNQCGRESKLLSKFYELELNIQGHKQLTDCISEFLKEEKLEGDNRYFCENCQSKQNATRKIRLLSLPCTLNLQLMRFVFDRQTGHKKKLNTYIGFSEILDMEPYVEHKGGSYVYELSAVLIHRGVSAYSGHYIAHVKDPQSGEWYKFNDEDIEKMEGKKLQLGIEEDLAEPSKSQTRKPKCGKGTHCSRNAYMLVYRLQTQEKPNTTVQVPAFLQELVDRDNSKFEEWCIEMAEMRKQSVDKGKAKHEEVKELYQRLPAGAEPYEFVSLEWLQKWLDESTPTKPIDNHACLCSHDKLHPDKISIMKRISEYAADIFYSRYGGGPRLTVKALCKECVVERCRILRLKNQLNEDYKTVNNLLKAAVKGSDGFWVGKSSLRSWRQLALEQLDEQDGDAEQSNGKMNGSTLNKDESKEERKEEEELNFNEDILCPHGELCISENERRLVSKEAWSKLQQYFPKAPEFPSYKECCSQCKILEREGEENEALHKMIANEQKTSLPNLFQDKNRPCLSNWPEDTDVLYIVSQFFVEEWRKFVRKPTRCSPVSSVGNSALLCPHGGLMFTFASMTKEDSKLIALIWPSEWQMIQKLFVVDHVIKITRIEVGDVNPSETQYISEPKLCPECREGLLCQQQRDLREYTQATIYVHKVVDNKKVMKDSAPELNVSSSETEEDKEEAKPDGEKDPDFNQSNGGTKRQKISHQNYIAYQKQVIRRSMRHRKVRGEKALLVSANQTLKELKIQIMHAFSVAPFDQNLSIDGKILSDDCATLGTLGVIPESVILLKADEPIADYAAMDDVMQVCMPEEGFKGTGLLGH
Procedure, shortened: as §1

[5] = target: T4, USP5 (UniProt P45974)
T4 sequence (whole entry): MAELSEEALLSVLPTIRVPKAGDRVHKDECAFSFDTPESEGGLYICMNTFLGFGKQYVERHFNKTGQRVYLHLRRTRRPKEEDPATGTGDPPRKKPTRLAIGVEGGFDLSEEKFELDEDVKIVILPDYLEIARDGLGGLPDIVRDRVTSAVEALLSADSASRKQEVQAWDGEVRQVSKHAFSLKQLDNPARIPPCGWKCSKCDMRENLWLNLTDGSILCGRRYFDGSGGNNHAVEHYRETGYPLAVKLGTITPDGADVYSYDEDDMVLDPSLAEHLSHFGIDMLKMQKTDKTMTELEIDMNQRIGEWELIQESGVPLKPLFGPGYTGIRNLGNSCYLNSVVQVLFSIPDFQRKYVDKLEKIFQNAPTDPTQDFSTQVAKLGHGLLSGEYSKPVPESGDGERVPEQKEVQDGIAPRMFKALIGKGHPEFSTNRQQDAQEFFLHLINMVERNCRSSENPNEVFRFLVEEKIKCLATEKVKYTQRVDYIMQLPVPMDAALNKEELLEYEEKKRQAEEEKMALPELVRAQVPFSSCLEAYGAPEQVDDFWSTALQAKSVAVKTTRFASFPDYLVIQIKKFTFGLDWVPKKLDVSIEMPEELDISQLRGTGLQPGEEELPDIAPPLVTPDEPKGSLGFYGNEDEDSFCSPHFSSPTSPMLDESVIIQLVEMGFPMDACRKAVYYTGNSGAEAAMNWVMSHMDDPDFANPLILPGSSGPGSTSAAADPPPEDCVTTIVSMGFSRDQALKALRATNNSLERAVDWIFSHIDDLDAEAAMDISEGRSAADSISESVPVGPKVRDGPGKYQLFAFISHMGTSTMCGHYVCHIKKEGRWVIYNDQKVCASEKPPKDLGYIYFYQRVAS
Procedure, shortened: as §1

[6] = target: USP54 (UniProt Q70EL1)
Procedure, shortened: as §1

[7] = target: USP7 (UniProt Q93009)
Procedure, shortened: as §1

[8] = target: T5, USP8 (UniProt P40818)
T5 sequence (whole entry): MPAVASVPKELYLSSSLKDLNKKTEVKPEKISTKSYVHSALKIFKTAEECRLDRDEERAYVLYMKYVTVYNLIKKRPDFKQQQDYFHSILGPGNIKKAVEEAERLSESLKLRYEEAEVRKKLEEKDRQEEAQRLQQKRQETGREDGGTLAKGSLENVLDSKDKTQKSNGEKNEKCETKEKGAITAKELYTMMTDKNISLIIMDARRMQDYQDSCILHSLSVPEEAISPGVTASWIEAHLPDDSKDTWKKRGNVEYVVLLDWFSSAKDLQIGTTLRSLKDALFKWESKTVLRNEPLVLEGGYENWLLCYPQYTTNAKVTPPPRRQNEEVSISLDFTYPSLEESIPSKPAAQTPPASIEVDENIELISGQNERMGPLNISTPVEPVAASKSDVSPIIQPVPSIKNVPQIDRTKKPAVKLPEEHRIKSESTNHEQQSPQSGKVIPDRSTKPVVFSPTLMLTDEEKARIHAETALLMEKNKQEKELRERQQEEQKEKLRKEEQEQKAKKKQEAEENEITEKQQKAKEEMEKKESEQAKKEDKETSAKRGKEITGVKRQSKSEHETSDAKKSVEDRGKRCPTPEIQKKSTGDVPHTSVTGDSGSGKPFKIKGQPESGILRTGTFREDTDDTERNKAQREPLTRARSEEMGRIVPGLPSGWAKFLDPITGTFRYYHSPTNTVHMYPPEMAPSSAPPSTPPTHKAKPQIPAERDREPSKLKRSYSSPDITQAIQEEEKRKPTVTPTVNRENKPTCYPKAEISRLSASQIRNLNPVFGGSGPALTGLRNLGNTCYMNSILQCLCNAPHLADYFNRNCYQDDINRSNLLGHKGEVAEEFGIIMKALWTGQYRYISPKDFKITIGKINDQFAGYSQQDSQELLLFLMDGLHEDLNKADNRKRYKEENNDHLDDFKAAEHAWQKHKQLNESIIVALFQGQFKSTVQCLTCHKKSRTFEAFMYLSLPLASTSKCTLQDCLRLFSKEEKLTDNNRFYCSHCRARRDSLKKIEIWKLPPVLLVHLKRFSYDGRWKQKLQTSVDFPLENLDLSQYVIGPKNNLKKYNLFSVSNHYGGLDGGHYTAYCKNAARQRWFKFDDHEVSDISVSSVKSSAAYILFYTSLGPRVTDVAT
Procedure, shortened: as §1

[9] = target: USP9X (UniProt Q93008)
Procedure, shortened: as §1

[10] = target: UniProt O00487
Procedure, shortened: as §1

Measured: log2 ratio of Biotin-Ahx-Ub-VS probe labelling

Chain of USP9X (Q93008 whole entry): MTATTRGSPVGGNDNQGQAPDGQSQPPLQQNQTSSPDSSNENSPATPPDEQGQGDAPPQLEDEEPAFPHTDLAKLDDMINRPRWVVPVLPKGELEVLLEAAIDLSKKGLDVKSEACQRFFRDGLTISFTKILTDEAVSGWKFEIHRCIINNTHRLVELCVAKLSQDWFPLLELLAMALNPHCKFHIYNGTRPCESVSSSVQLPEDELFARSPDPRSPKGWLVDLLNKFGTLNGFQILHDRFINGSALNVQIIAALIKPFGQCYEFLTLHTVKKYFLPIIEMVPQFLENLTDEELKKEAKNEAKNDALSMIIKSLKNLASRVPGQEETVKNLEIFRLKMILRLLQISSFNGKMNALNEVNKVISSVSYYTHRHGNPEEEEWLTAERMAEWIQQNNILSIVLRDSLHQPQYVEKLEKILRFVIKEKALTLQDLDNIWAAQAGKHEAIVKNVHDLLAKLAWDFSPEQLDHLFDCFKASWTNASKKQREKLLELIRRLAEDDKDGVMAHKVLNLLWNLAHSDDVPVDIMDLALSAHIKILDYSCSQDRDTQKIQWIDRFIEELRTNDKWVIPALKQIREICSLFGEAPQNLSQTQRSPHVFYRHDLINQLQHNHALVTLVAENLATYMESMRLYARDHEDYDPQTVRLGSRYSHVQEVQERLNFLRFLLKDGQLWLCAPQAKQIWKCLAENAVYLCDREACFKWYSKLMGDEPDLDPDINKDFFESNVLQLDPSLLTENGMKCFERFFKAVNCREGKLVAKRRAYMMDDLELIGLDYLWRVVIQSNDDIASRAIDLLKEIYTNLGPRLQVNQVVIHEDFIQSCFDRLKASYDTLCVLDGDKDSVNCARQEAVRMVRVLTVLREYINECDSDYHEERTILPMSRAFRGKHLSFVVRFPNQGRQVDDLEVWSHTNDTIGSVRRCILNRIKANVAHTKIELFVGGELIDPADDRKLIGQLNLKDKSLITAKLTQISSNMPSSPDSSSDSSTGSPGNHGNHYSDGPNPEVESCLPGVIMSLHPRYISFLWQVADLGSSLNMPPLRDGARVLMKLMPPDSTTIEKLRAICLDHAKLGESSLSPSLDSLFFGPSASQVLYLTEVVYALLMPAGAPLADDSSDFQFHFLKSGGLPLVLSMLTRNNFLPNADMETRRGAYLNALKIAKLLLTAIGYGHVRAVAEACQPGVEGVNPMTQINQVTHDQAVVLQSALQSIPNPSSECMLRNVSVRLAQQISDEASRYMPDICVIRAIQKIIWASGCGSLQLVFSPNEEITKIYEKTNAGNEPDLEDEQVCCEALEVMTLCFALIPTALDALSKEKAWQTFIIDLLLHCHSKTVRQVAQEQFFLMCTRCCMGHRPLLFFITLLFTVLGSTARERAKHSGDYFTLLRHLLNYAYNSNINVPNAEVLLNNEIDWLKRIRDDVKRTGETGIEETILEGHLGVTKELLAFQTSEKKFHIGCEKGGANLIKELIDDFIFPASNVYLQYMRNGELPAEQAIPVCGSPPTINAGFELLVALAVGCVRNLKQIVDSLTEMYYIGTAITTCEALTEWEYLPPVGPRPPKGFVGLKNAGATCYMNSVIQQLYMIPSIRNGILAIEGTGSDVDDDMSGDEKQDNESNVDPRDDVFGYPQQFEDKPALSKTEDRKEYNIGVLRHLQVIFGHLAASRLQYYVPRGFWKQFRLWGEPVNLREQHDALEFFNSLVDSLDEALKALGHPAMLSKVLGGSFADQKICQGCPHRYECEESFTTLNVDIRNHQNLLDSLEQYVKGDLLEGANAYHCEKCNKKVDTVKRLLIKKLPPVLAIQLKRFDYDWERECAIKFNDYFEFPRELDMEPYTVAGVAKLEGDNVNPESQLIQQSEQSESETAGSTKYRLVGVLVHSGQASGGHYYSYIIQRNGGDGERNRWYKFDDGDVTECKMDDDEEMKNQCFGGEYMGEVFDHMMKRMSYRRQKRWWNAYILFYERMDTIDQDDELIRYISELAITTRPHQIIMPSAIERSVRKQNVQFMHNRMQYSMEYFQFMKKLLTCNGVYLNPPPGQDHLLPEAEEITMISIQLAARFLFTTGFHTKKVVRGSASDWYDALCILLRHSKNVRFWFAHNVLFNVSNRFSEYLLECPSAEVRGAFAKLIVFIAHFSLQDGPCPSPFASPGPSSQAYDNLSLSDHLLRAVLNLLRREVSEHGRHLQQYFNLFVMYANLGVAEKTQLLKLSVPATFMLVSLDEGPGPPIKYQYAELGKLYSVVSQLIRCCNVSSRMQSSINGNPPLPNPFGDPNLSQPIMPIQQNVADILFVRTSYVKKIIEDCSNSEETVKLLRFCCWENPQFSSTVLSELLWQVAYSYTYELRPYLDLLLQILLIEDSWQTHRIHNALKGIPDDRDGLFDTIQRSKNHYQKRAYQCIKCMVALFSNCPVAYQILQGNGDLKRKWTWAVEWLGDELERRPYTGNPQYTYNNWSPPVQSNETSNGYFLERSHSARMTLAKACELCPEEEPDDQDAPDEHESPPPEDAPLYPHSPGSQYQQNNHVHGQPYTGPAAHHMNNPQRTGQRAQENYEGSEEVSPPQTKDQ
Chain of USP54 (Q70EL1 whole entry): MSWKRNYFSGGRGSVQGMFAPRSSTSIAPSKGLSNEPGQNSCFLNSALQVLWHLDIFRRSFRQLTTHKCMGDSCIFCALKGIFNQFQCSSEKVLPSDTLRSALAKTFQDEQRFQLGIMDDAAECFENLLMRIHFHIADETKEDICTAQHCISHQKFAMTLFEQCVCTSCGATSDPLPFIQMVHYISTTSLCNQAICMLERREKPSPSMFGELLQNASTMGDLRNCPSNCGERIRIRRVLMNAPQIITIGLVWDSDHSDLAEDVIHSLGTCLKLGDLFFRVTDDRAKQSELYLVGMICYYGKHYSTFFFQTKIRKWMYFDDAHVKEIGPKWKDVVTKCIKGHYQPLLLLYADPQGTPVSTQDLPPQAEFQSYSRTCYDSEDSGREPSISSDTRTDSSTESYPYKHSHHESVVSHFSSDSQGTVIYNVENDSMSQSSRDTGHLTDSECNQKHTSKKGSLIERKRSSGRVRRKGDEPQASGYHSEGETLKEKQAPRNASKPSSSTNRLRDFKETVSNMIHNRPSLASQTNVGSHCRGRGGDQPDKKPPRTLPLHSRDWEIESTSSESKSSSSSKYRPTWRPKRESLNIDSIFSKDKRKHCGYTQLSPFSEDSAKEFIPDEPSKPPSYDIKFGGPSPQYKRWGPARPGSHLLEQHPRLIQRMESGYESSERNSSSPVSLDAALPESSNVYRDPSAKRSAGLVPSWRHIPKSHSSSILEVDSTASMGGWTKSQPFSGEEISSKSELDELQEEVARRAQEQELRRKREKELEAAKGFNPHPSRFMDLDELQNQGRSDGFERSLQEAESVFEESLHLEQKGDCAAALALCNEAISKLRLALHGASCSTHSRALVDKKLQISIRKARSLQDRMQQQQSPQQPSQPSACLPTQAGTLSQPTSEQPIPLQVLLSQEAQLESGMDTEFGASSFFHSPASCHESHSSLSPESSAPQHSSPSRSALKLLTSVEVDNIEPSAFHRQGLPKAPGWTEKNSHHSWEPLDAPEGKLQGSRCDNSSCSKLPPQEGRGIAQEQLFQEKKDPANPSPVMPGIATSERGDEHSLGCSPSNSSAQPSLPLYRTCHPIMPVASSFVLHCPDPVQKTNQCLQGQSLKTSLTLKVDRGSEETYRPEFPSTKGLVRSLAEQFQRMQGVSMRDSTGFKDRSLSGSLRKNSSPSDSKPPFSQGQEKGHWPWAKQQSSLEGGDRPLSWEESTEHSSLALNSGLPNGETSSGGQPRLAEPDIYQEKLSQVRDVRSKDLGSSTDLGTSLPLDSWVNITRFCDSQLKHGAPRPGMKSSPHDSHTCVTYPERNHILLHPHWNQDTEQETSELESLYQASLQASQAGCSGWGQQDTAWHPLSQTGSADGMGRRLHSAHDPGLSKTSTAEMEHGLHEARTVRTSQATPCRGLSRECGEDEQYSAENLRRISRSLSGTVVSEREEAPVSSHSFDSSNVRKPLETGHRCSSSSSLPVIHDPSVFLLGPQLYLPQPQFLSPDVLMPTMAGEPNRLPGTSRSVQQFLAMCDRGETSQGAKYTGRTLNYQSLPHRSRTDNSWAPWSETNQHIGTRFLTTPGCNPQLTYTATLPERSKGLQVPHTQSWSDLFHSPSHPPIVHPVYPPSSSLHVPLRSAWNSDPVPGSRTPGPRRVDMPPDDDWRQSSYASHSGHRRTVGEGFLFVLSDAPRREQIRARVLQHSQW
Chain of UniProt O00487 (O00487 whole entry): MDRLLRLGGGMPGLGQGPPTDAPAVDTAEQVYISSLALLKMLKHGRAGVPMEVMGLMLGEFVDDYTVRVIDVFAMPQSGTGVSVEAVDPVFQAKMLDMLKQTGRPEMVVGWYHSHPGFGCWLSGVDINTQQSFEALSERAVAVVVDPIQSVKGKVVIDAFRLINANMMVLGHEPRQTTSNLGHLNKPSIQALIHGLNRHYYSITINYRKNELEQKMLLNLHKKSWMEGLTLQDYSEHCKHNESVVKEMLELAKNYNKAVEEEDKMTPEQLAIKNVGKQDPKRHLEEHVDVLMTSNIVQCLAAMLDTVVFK
Chain of USP46 (P62068 whole entry): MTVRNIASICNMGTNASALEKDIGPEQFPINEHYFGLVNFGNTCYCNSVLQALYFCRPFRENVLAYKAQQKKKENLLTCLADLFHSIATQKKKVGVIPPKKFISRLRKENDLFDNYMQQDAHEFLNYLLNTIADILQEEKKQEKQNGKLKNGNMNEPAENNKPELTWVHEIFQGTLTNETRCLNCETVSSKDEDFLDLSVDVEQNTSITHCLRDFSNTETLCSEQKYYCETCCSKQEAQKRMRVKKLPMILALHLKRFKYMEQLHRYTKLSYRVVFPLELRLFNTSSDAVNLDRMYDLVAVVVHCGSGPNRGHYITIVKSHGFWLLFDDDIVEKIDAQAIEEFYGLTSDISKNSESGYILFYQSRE

Cc1n[nH]c2c1CN(C(=O)CCl)CC2
inactive: [1] 0.421 | [2] -0.91 | [4] -0.779 | [5] -0.67 | [6] 0.337 | [7] -0.758 | [9] -0.85 | [10] -0.184
active: [3] -1.08 | [8] -1.11
